Measured values from the supplement of paper PMC10105736.

Columns and labels:
Assay in all cases: MAPPIT interaction score (arbitrary units); higher = stronger binary interaction signal, active = hit call of the paper;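 active = MAPPIT score above the 99th percentile of random reference set scores in the same batch; inactive = at or below it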
CG1971 = details: MAPPIT configuration: N-N; pair source set: Curagen_high_conf
CG9986 = details: MAPPIT configuration: N-N; pair source set: Curagen_low_conf
Mdr49 = details: MAPPIT configuration: N-N; pair source set: Lit-BS-16
PAN3 = details: MAPPIT configuration: N-N; pair source set: Curagen_low_conf
CG17770 = details: pair source set: RRS
CG17217 = details: MAPPIT configuration: N-N; pair source set: Finley_Y2H
PIG-T = details: MAPPIT configuration: N-N; pair source set: DPIM
Prosalpha6T = details: pair source set: Lit-BM-16
Prosbeta3 = details: MAPPIT configuration: N-C; pair source set: Lit-BM-16
Rpt2 = details: pair source set: Lit-BM-16
Rpt4 = details: pair source set: Lit-BM-16

Measured: MAPPIT interaction score
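Also: HEK293T cells with Epo stimulation, STAT-responsive firefly luciferase reporter, fold induction versus unstimulated cells divided by the larger fold induction of two negative controls lacking either bait or prey.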

B1: CG2678 (protein)
chain: MMHSAKNVCRTCMDETGTLVDIFANVRDPVLDEPEMSLSHILARCTERPVKRGDLLPQFICVSCVLAVQNAFRFKWQSEQSYQHFFRVLNQSGAPENQVHLAACNGDKNQIINQKMQLKSDRQQDTQQMTKTQKPDDDLSQKQTLQAKLQEGNIDGPPESFTLHPRKRTCRTEEQADMIPKEATRSTKMICDADGYYNCPHCSKRFCSQTQLRTHITDLCNRCPYCPRTYMQKSNLKRHLRNHLSKPAHKCFHCSKAFMRKDHLKRHLRTHDSDGPLSCSQCSAVFIEHVQLEIHRREHKQRPGSSKSESTKDPDSDDSDQAQDLKPKWTKNTFNGTCSIPPMLKPKPICDICQKKFSSVYALKRHMLTHNRQHHLKKCTYCSEEFKTEKHLKRHERGHMGDLFRCEFCSLVFVDVNYLRKHKKRIHSNNVIAM
inactive: CG1971 -0.147 | CG9986 -0.191 | Mdr49 -0.0532 | PAN3 -0.0312

B2: Rtf1 (protein)
chain: MGKRRTQSLIDSNSSDSDSESETNLESDLMSLAKKRKKPQTAAKSSSRSDSDSDWANNKAGAPSSKKKKRQKPSRDSSSSESNWDDDSQDERQPARQSPAQTQQEHKPPEQASQPAQLSEQEEGEVSDSDSDKSKSNSSSSGSDSSSSSSSSDSEFDDGFDDDLMGDDEDRRRLNGLSEKERETEIYKRIEQREIMRTRWEIERKLKLARRGEKNQEKSKNKGERAKKKKEKREKKARKAREAQAPLPTQASTSTLLDVEPKPSNEVRSASPLSTPALNRDAASTSAAVASIMPDDAASSAGVSDYFDHKERSKERKKNVEANKTDDKRSNAMALLKAKREGKAKREEEEAKRMAEKDRDDDKEELDSVSGCKSAVKLKASEIYSDDSGSSDWDEEEKPAGKRSRSNSSKASSESEDEEKAPQRPVFITTREDLNKLRLSRYKMERFVNLPIFESTVLNCFVRISIGNNGQKPVYRVAEIVGVVETGKIYSLGTTRTNRGLRLKHGTQERVFRLEFISNQEFTENEFNKWNEVCQQSHVQMPTIDLIAIKQNDIKKALNYEFKDEDVDKIVEEKNRFRNRPTNYAMKKTCLMKERDAAMLRGDYDIAQDLGQQIDELENRASELDKRRSHTLNLISYINDRNRKKNVEDAEKAILEEARANKGLKISDPFTRRITQPRMGFKGAKKDEDDMQLAPLPPPPPGKKRPNEAGTSSASVRSTDSKDYSLYSLHDFDIDLDVPLPVNTNSVPKPASKPAETVSKRSLNLEDYKKKRGLI
inactive: CG17770; MAPPIT configuration: N-C 0.216 | CG17770; MAPPIT configuration: N-N -0.281

B3: Prosalpha2 (protein)
chain: MATERYSFSLTTFSPSGKLVQLEYALAAVSGGAPSVGIIASNGVVIATENKHKSPLYEQHSVHRVEMIYNHIGMVYSGMGPDYRLLVKQARKIAQTYYLTYKEPIPVSQLVQRVATLMQEYTQSGGVRPFGVSLLICGWDNDRPYLYQSDPSGAYFAWKATAMGKNAVNGKTFLEKRYSEDLELDDAVHTAILTLKEGFEGKMTADNIEIGICDQNGFQRLDPASIKDYLASIP
inactive: CG17217 1.84 | PIG-T 0.383 | Prosalpha6T; MAPPIT configuration: N-C 2.29 | Prosalpha6T; MAPPIT configuration: N-N -0.206 | Prosbeta3 1.69 | Rpt2; MAPPIT configuration: N-C -1.15 | Rpt2; MAPPIT configuration: N-N 0.523 | Rpt4; MAPPIT configuration: N-C 0.723 | Rpt4; MAPPIT configuration: N-N -0.155
